This is an account of results in PubChem BioAssay AID1851 (National Center for Advancing Translational Sciences (NCATS), 2009).

Each structure is given as a SMILES string. Values joined by “and” are separate entries in the source; they are usually repeats but may differ in a detail not shown here. Identical values can stand only once. In all, about 16,000 compounds went through this assay and about 2,600 (16%) were called active. Another 20% or so got no clear call; they are omitted. These entries were drawn from the full list. Values without a mark were called inactive. Calls follow the shape of the dose curve; as a rule, active = well fitted curve in the direction sought with a large enough effect; inconclusive = small, poorly fitted or top-dose-only effect, or effect the other way; inactive = no such curve, though single readings can be large or run the other way.
% is scaled to controls: 0 for no effect and ±100 for the full control effect.

Chain of Cytochrome P450 2D6 (Homo sapiens) (P10635 whole entry, looked up): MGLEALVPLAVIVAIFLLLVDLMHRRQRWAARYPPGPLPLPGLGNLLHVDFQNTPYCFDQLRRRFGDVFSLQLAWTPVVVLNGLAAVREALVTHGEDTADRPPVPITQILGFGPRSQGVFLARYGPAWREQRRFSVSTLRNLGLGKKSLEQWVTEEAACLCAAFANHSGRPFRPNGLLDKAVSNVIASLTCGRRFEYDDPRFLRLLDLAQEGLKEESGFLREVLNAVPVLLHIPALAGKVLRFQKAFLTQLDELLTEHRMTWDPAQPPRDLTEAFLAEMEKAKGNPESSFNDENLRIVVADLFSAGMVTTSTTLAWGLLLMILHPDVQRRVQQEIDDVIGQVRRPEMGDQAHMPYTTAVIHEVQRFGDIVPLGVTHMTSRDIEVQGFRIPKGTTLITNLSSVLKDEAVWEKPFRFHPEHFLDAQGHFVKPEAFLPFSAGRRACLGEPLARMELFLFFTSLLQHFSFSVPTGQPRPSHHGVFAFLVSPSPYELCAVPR

The assay has as its target Cytochrome P450 2D6 (Homo sapiens) (UniProt P10635). In words: Cytochrome panel assay with activity outcomes. Conditions: recombinant CYP, pro-luciferin dealkylation, luminescence, p450-cyp2d6; series mostly up to 57.1 µM; activity, negative = inhibition: at the top concentration.
`CCOc1ccc(C(C)=O)cc1N1C(=O)C2C(C1=O)C1C=CC2C12CC2` (configuration not stated): the “activity, negative = inhibition” value is -12.3%. As for `Clc1ccc(CSc2ncnc3c2ncn3[C@@H]2CCCCO2)cc1`, the “activity, negative = inhibition” value was -9.38% [at 11.4 µM]. On the same count and under the same terms, the figure for `CC(CP(=O)(O)O)NC(=O)Cc1ccccc1` (configuration not stated) is 13.9%. As to `O=C1Nc2ccccc2C1=Nc1ccc(S(=O)(=O)Nc2nccs2)cc1`, the activity, negative = inhibition was 16.3% [at 11.4 µM]. In the case of `O=C(COc1ccc(Cl)cc1)Nc1ccc(N2CCN(C(=O)c3ccco3)CC2)cc1`, the “activity, negative = inhibition” value was -1.91%. Still for that read-out and setting: the same measure for `C[C@@H]1O[C@H]2C3=C(C(=O)[C@H]4O[C@@H]4[C@H]3O)[C@@H]1[C@@H]1[C@@H](C)OC=C3[C@H](O)[C@H]4O[C@@H]4/C(=N\OCc4ccccc4)[C@]312`: -8.47% [at 11.4 µM]. Turning to `Nc1c(-c2ccccc2)cnn1-c1cccc([N+](=O)[O-])c1`, the “activity, negative = inhibition” value is -16.5%. Consider `COC(=O)c1[nH]c2ccc(Br)cc2c1NC(=O)CN1CCN(C2CCCCC2)CC1`, for which the AC50 is 1 µM (active). Turning to `CCCCC(C=O)NC(=O)C(CC(C)C)NC(=O)OCc1ccccc1` (configuration not stated), the “activity, negative = inhibition” value was -8.92%.

In the case of `Cc1cc(N2CCOCC2)nc2ccc(Cc3ccc4nc(N5CCOCC5)cc(C)c4c3)cc12`, the activity, negative = inhibition was -2.88% [at 11.4 µM]. `O=C(O)c1cc2cc(Cc3cccnc3)ccc2o1`: the “activity, negative = inhibition” value was 5.07%. On the same count and under the same terms, the same measure for `Cc1ccc(N2CCN(CCC(=O)O)CC2)cc1`: -9.16% [at 11.4 µM]; for `CCC(=O)NC(=S)N1CCN(c2ccc([N+](=O)[O-])cc2Cl)CC1`: -14.4%; for `CCN1CCN(C(=O)C2c3cc(OC)c(OC)cc3C(=O)N3CCc4ccccc4C23)CC1` (configuration not stated): 6.87%.

In the case of `CSc1nc2cc(S(=O)(=O)N3CCCCC3)ccc2s1`, the activity, negative = inhibition is 11.3% [at 11.4 µM]. The same measure, in the same setting: the same measure for `CCOC(=O)C1CCCN(C(=O)/C=C/c2cccc([N+](=O)[O-])c2)C1` (configuration not stated): -18.6%; for `Cc1c(NC(=O)CSc2nnc3c4ccccc4n(CCc4ccccc4)c3n2)c(=O)n(-c2ccccc2)n1C`: -25.1%. As to `O=C(c1cc(Cl)c(=O)n(Cc2ccc(Cl)cc2)c1)N1CCOCC1`, the “activity, negative = inhibition” value is -10.6%. Still for that read-out and setting: the figure for `Cc1ccc(-c2noc(CN3CCN(C(c4ccccc4)c4ccccc4)CC3)n2)cc1` is 22.1%. For `COc1ccc(-n2c(=O)c(-c3cccc(C#N)c3)nc3cnc(N4CCNCC4)nc32)cc1`, the “activity, negative = inhibition” value was -4.03%.

For the compound `Clc1ccc2c(NCCNC3CCCCC3)ccnc2c1`, the AC50 is 3.16 µM (active).

Turning to `CC(C)Cn1c(-c2nn(C)cc2Cl)n[nH]c1=S`, the “activity, negative = inhibition” value is -6.99%. The same measure, in the same setting: the figure for `Cn1c(=O)c(-c2cc(F)cc(F)c2)nc2cncnc21` is 0.609%; for `Cc1cnn(CCC(=O)NNC(=S)Nc2cccc(Cl)c2)c1` it is -13.5%; for `CC(=O)N1CCC[C@@]2(CCN(Cc3nccs3)C2)C1` it is 2.01%.

Regarding `CC(=O)c1cccc(NC(=O)CSCc2ccccc2)c1`, the AC50 was 14.1 µM (active). As for `Cc1ccc(S(=O)(=O)N(CC(=O)N/N=C/c2ccc(F)cc2)c2cccc3cccnc23)cc1`, the “activity, negative = inhibition” value was -8.45%. As to `C[C@@H](N=C(N)N)C(=O)O`, the activity, negative = inhibition was 9.93% [at 11.4 µM]. For the compound `O=C(c1cnccn1)N1CCC2(CC1)CN(c1ccccc1)C2`, the “activity, negative = inhibition” value is 12.2%. Still for that read-out and setting: the figure for `CC(=O)NC1C(OCCOc2ccc(Cl)cc2Cl)OC(COC(C)=O)C(OC(C)=O)C1OC(C)=O` (configuration not stated) is -17.3%; for `O=C(CC(=O)NN=C1CCCC1)NCCc1ccccc1` it is 12.2%. Turning to `N[C@H](CCC(=O)NCS(=O)(=O)O)C(=O)O`, the “activity, negative = inhibition” value was 4.98%. Same read-out and setting: the figure for `O=C(O)Cc1c(O)ccc2ccccc12` is 2.9% [at 11.4 µM]. The same measure, in the same setting: the same measure for `N#CCSc1nc2cc(C(=O)N3CCCC3)ccc2c(=O)n1Cc1ccccc1`: -16.5%; for `O=C(NCc1n[nH]c(=S)n1-c1cccc(Cl)c1)c1ccc(S(=O)(=O)N2CCCC2)cc1`: 4.31%. Consider `C(=N\N1CCN(C2c3ccccc3-c3ccccc32)CC1)/c1cccnc1`, for which the AC50 is 0.631 µM (active). Take `Cc1noc(C)c1C(=O)N1CCC2(CCCN(C(c3ccccc3)c3ccccc3)C2)CC1`: the AC50 was 2 µM (active).

`COc1cc(/C=C2/C(=N)N3OC(C)=CC3=NC2=O)ccc1OCCOc1ccc(C)cc1`: the “activity, negative = inhibition” value was -28.9%. Take `Cc1ccc2cn[nH]c2c1NC(=S)NC(=O)c1ccccc1`: the “activity, negative = inhibition” value is -0.296%. On the same count and under the same terms, the figure for `COc1cc(C(=O)Nc2nc3ccc4nc(C)sc4c3s2)cc(OC)c1OC` is 12.9%. Turning to `CCNc1ncc2nc(CCc3ccccc3)c(=O)n(C)c2n1`, the AC50 (usually the midpoint of the concentration-response curve, whichever way the signal moves) is 1.58 µM (active).

For the compound `CN(C)CC[C@H](c1ccc(Br)cc1)c1ccccn1`, the AC50 is 15.8 µM (active) and 25.1 µM (active). For `CC1(C)O[C@H]2[C@@H](O1)[C@@H](On1nnc3ccc(Cl)cc31)O[C@@H]2[C@@H]1COC(C)(C)O1`, the activity, negative = inhibition is -7.25% [at 11.4 µM]. The same measure, in the same setting: the same measure for `Cc1nnc(C)n1/N=C/c1ccc(-c2ccccc2)cc1`: -3.23%. As to `Cc1cc(=O)n2c3ccccc3n(CC(O)CN3CCCCC3)c2c1C#N` (configuration not stated), the AC50 is 8.91 µM (active). In the case of `COc1ccc(C(CNC(=O)c2cc(=O)[nH]c3ccccc23)N2CCCC2)cc1` (configuration not stated), the AC50 is 14.1 µM (active).

Take `Nc1nc(-c2ccccc2)cc(-c2ccccc2O)n1`: the “activity, negative = inhibition” value is 1.69%. Consider `N#Cc1ccc(CN2CC[C@@]3(CCCN(C(=O)c4cc(C(F)(F)F)cc(C(F)(F)F)c4)C3)C2)cc1`, for which the “activity, negative = inhibition” value is -5.62%. Regarding `O=c1c(-c2cc(F)cc(F)c2)nc2cncnc2n1Cc1ccccc1Cl`, the “activity, negative = inhibition” value is -8.97%.

On to `NS(=O)(=O)c1ccc(N=Nc2ccc[nH]c2=O)cc1`, for which the activity, negative = inhibition is -6.28% [at 11.4 µM].

Regarding `Nc1nc2c(c(=O)[nH]1)CN(CCCN1CCOCC1)CN2`, the activity, negative = inhibition is 0.904% [at 11.4 µM].

For `CCCCn1nc2cc(C(=O)NCc3ccc(C(F)(F)F)cc3C(F)(F)F)ccc2c1OCC`, the “activity, negative = inhibition” value is -27.7%.
